The source made the active and inactive calls.

The nature of assay [1]: small molecules captured by biotinylated probe aFSTL3 – biochemical, small-molecule microarray, fluorescence 635/667, stem cell growth factor project, primary screen (AID 1064).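 Note: measures binding of the biotinylated anti-FSTL3 antibody to printed compounds.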 The conditions noted are these: higher = more signal.
Assay [2] can be described thus: binders from COS7 lysate, DM2A8 probe, primary screen, torsin A project, cell lysate, small-molecule microarray, fluorescence 635/667 (AID 1065). The conditions noted are these: higher = more signal, COS7 lysate expressing mutant human TOR1A.
Assay [3] can be described thus: small molecules captured by biotinylated probe aFGF2 – biochemical, small-molecule microarray, fluorescence 635/667, stem cell growth factor project, primary screen (AID 1067).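 Note: measures binding of biotinylated aFGF2 protein to printed compounds on slides; z-score merges feature fluorescence and signal-to-noise across triplicate slides.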 The conditions noted are these: higher = more signal.
Assay [4] is described as follows: small molecules captured by biotinylated probe aFGF10 – biochemical, small-molecule microarray, fluorescence 635/667, stem cell growth factor project, primary screen (AID 1071).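 Note: score merges 667 nm spot intensity and signal to noise from triplicate slides.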 To be noted: higher = more signal.
The target in assay [5] is Neurogenic locus notch homolog protein 2 (Homo sapiens) (UniProt Q04721). Nature of the assay: small molecules binding Notch2 protein – biochemical, small-molecule microarray, 635 nm fluorescence, stem cell growth factors, primary screen (AID 1073). To be noted: higher = more signal.
The target in assay [6] is Pro-neuregulin-1, membrane-bound isoform (Homo sapiens) (UniProt Q02297). Nature of the assay: small molecules binding neuregulin-1 protein – biochemical, small-molecule microarray, fluorescence 635/667, psychiatric disease protein project, primary screen (AID 1075).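 Note: score combines 667 nm spot fluorescence with signal to noise.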 To be noted: NRG1 binding, 635 nm fluorescence, higher = more signal.
In assay [7] the test system is Neuregulin-1 EGF-like domain. Nature of the assay: small molecules binding NRG1 EGF domain – biochemical, small-molecule microarray, 635 nm fluorescence, primary screen (AID 1081).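 Note: binding of the protein to compounds printed on small-molecule microarray slides.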 To be noted: higher = more signal.
Assay [8] is described as follows: FRG1 expression reporter modulators in myotubes – cell-based, C2C12 myotubes, firefly/Renilla luciferase, luminescence, FRG1 inhibition for FSHD, primary screen (AID 1084). The conditions noted are these: FRG1 promoter luciferase, higher = more signal, called active from +8 up or from −8 down.
Assay [9] can be described thus: small molecules captured by biotinylated probe aFST – biochemical, small-molecule microarray, fluorescence 635/667, stem cell growth factor project, primary screen (AID 1086).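 Note: score merges 667 nm fluorescence with signal-to-noise of each printed compound spot.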 The conditions noted are these: higher = more signal.
Assay [10] is described as follows: binders of probe aHhip on microarray, primary screen, stem cell growth factor project, biochemical, small-molecule microarray, fluorescence 635/667 (AID 1087).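 Note: score merges spot fluorescence at 667nm with spot signal to noise ratio.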 To be noted: higher = more signal.

Neurogenic locus notch homolog protein 2 (Homo sapiens), sequence (Q04721 whole entry, looked up, canonical isoform): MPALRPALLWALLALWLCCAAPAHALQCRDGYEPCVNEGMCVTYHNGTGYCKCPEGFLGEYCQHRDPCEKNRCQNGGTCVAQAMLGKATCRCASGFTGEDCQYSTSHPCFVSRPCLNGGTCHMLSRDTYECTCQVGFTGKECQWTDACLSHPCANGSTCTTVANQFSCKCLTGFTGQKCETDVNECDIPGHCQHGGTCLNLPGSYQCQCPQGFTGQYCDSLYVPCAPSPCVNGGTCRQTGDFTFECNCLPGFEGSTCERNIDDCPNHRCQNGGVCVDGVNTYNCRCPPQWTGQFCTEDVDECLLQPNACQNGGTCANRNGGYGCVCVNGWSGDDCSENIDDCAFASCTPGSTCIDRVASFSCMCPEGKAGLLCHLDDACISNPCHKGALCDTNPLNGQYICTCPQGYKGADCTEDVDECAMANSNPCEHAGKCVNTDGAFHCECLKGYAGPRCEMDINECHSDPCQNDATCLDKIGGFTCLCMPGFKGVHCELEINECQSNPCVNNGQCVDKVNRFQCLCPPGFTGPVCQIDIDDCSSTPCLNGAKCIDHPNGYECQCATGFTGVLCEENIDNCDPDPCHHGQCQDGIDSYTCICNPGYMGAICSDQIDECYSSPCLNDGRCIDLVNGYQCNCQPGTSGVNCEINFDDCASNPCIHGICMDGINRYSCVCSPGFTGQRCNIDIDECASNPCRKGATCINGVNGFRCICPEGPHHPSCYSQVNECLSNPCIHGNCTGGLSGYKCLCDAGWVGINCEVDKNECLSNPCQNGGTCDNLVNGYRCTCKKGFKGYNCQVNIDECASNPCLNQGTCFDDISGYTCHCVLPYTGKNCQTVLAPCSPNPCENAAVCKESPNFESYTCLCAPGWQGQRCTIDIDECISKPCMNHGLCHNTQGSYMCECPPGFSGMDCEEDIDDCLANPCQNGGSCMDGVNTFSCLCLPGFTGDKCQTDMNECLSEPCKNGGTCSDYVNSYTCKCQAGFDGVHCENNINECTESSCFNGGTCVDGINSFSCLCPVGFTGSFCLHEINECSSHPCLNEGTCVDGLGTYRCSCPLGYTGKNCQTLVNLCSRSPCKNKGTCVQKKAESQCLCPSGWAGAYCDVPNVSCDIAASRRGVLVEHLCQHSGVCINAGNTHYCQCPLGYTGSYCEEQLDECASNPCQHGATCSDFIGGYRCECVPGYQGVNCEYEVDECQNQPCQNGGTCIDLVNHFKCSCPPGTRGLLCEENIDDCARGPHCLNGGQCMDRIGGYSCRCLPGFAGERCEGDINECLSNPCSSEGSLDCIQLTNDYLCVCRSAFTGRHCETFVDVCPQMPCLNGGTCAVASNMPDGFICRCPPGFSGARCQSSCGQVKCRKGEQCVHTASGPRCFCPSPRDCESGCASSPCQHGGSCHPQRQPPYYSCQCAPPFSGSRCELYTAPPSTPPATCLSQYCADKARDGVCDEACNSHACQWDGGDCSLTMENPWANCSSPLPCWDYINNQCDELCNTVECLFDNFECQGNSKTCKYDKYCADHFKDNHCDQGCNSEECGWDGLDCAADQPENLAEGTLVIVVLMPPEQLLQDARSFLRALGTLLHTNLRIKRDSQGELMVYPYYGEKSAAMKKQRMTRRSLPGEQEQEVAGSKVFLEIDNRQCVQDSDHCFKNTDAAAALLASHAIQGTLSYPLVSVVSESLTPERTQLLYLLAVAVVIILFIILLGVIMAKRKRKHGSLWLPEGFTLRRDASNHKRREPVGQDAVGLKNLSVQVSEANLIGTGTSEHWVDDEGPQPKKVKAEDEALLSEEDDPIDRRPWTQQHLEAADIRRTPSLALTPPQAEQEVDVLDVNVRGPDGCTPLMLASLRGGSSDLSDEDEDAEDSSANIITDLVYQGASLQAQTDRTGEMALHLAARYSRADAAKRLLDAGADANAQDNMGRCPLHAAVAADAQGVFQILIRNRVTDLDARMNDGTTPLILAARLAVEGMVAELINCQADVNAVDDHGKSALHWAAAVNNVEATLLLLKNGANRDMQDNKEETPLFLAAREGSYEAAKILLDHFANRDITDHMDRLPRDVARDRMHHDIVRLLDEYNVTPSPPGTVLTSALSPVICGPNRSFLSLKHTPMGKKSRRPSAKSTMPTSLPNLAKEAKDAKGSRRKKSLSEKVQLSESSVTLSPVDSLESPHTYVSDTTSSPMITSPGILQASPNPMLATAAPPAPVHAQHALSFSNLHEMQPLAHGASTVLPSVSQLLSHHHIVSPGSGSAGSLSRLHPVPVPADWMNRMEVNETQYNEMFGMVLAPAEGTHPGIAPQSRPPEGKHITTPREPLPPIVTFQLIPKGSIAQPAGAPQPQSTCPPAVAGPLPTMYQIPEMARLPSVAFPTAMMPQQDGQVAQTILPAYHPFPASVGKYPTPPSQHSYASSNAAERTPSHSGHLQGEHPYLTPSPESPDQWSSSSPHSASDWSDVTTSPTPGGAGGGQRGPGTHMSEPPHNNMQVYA
Pro-neuregulin-1, membrane-bound isoform (Homo sapiens), sequence (Q02297 whole entry, looked up, the tested form may be a part, canonical isoform): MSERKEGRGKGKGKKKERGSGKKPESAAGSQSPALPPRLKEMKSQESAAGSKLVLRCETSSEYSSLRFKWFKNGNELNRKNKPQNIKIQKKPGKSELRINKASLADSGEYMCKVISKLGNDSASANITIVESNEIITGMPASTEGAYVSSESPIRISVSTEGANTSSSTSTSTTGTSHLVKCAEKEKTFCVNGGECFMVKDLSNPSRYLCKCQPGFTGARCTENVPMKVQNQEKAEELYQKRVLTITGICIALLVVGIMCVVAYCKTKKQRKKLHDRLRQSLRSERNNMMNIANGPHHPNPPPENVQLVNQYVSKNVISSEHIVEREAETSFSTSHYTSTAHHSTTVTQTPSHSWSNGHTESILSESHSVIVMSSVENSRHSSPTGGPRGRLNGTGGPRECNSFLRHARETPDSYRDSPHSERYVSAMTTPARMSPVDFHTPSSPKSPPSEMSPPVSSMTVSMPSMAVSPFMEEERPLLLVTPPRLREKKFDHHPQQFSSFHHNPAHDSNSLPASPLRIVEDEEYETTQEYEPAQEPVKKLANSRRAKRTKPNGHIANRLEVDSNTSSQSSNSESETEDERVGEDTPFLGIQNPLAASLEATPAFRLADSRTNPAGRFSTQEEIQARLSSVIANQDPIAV

Regarding `C=CC[C@@]1(C(N)=O)N=C(c2ccc(OCCCO)cc2)O[C@@H]1c1ccccc1CN=[N+]=[N-]`, the composite z-score is 0.626 in [1]; -0.41 in [2]; -0.0193 in [3]; 0.291 in assay [4]; 0.77 in assay [5]; 2.17 in [6]. The results for the composite z-score in [7], in [9] and in [10] were 1.41, 1.19 and 0.0053, respectively. In addition, the z-score in [8] was 2.94 (inactive).

`CC(=O)n1cc(C(O)C2C=CC3C(=O)N(C)C(=O)C3N2Nc2ccccc2)c2ccccc21` (stereo not given): the composite z-score in [1] was 0.508; in assay [2] it was 0.287; in assay [3], 0.0672; in assay [4] it was 0.974; in assay [5] it was 1.58; in [6], 1.78. The composite z-score in [7] is 1.27; in assay [9], 0.951; in assay [10] it was -0.0196. Moreover, the z-score in [8] was 0.376 (inactive).

`CCCCCCC#C[Si](O[C@H](c1ccccc1)c1cn([C@H](CO)Cc2ccccc2)nn1)(C(C)C)C(C)C`: the composite z-score in assay [1] is -0.206; in assay [2], 0.0423; in [3] it was -0.142; in assay [4], 0.296; in [5], -0.39; in assay [6], -0.138. Further, the composite z-score was 1 in assay [7], -0.682 in assay [9] and -0.0324 in assay [10]. The z-score in assay [8] was -0.334 (inactive).

For `CC(=O)NCCCC[C@@H]1NC(=O)[C@@H]2C[C@H](C(=O)NCCCCCCNC(=O)CS)[C@H](c3cccc(OCCO)c3)N2C1=O`, the composite z-score in assay [1] was 0.0659; in assay [2] it was 0.311; in assay [3] it was -0.0212; in [4] it was 0.283; in assay [5] it was 0.149; in assay [6] it was 0.632. Further, the results for the composite z-score in assay [7], in [9] and in assay [10] were 1.24, 0.414 and -0.299, respectively. For the same compound, the z-score in assay [8] is 0.743 (inactive).

Consider `CCCCC=C[C@@H](NC(=O)Oc1cccc(C(F)(F)F)c1)c1ccccc1`, for which the composite z-score in assay [1] is 1.56; in assay [2], 0.974; in assay [3], 0.84; in [4] it was 1.03; in assay [5], 1.55; in [6] it was 1.47. The composite z-score in assay [7] is 1.11; in assay [9], 2.02; in [10] it was 2.27. Further, the z-score in assay [8] was -3.84 (inactive).

Regarding `CCOC(=O)[C@H]1CC=C2CC1C(=O)N1CCC[C@@H]1[C@@H]2O[Si](C)(C)C(C)(C)C` (stereo not given in full), the composite z-score in [1] was -0.502; in assay [2] it was -0.0173; in [3] it was -0.221; in assay [4], -0.0337; in assay [5], -1.9; in assay [6], -0.596. Moreover, the figures for the composite z-score in assay [7], in assay [9] and in assay [10] were -0.415, -0.686 and -0.0994, respectively. Besides, the z-score in assay [8] is -0.591 (inactive).

For `CC(C)OC(=O)C=C1C[C@@H](c2ccccc2C(F)(F)F)O[C@@H](c2ccccc2C(F)(F)F)O1`, the composite z-score was -0.173 in assay [1]; -0.11 in assay [2]; -0.0924 in [3]; -0.443 in assay [4]; 0.647 in [5]; 0.113 in [6]. The values for the composite z-score in assay [7], in [9] and in assay [10] were -0.0471, 0.2 and -0.0994, respectively. The z-score in assay [8] was 0.009 (inactive).

With `O=C1O[C@H](c2ccccc2)[C@H](c2ccccc2)N2[C@H]1[C@@H](C(=O)N1CCN(c3ncccn3)CC1)[C@]1(C(=O)Nc3ccc(C#CC4=CCCCC4)cc31)[C@H]2c1ccc(O)cc1`, the composite z-score in assay [1] is -0.001; in assay [2] it was 0.542; in assay [3] it was -0.0523; in assay [4], 0.768; in [5] it was 1.28; in assay [6] it was 1.11. The composite z-score is 1.24 in assay [7], 0.502 in assay [9] and -0.201 in assay [10]. The z-score in [8] was -0.63 (inactive).

As for `CCCCN1CC=CC23O[C@@H]4/C=C\CCC(C)OC(=O)C4[C@H]2C(=O)N(CCCCCO)[C@@H]3C1=O` (stereo not given in full), the composite z-score in assay [1] is 0.141; in assay [2] it was -0.421; in [3], -0.132; in assay [4], -1.16; in assay [5] it was -0.784; in assay [6] it was 0.768. Besides, the composite z-score in assay [7] is 0.178; in [9] it was -0.526; in assay [10], -0.0994. Further, the z-score in [8] is 0.464 (inactive).

For the compound `C=CCC(OC(C)=O)[C@@H]1[C@@H](N(Cc2ccc(-c3cccc(C(F)(F)F)c3)o2)C(=O)Cc2ccc(F)cc2)c2cc(OCCCO)ccc2N1C(=O)Cc1ccc(OC)cc1` (stereo not given in full), the composite z-score in [1] was -0.0361; in assay [2], -0.162; in assay [3] it was -0.0971; in assay [4], 0.318; in assay [5], -0.944; in assay [6] it was -0.14. Also, the composite z-score in [7] is -0.751; in [9] it was -0.26; in assay [10], -0.164. In assay [8], the z-score is -0.373 (inactive).

Regarding `C=C(/C(=C/C[C@@H](OC(C)=O)c1ccc(OCCO)cc1)c1cnc2ccccc2c1)C(C)C`, the composite z-score was -0.0854 in assay [1]; 0.769 in [2]; -0.073 in [3]; 0.164 in assay [4]; 0.205 in assay [5]; 0.213 in [6]. Also, the composite z-score in [7] is 0.946; in assay [9], 0.142; in [10], -0.0645. In addition, the z-score in assay [8] was -1.06 (inactive).

For `Cc1ccc(C(C)CC(O)C2C=CC3C(=O)N(c4ccccc4)C(=O)C3N2Nc2ccc([N+](=O)[O-])cc2)o1` (stereo not given), the composite z-score in [1] is -0.0729; in assay [2] it was 0.123; in assay [3], 0.0757; in [4], 0.513; in assay [5] it was 1.51; in [6] it was 1.69. Also, the composite z-score was 1.2 in assay [7], 1.51 in assay [9] and 0.0373 in assay [10]. Also, the z-score in assay [8] was 0.296 (inactive).

Consider `C=CCN1C(=O)[C@@]2(O[C@@H](CCO)[C@H]([Si](C)(C)c3ccc(OC)cc3)[C@H]2C)c2cc(NC(=O)c3ccc(OC)cc3)ccc21`, for which the composite z-score in [1] was -0.114; in assay [2], 0.612; in [3] it was -0.0739; in [4], -0.0379; in assay [5], 0.454; in assay [6], 0.213. For the same compound, the values for the composite z-score in [7], in [9] and in assay [10] were 0.949, 0.171 and -0.0003, respectively. The z-score in [8] is -0.797 (inactive).

As for `CN(C)C(=O)[C@@]1(Cc2ccccc2CN=[N+]=[N-])N=C(c2ccc(OCCCO)cc2)O[C@H]1c1ccccc1`, the composite z-score in assay [1] was 0.214; in assay [2], -0.163; in [3], 0.0575; in assay [4] it was 0.663; in assay [5], 0.604; in assay [6], 1.17. For the same compound, the composite z-score was 0.91 in assay [7], 0.46 in assay [9] and -0.169 in [10]. Also, the z-score in [8] is -2.25 (inactive).

The values above are taken from PubChem BioAssay.
